High-throughput results: PubChem, National Center for Advancing Translational Sciences (NCATS)
Shown are actives, neighbours in structure and some others; about 21% of the full set was active somewhere.
DT40 TDP1 CPT: qHTS for Inhibitors of human tyrosyl-DNA phosphodiesterase 1 (TDP1): qHTS in cells in presence of CPT; chicken DT40 Tdp1-/-;hTDP1 cells + 20 nM CPT, ATP luminescence, 48 h; Potency, µM (titrated, usually from 46.2 µM), without a hit: at the highest dose activity change, negative = growth inhibition, actives largely listed as inhibitors; hit rate 12% among 420,000; AID 686979, 2013; further: potency means the concentration at half of the fitted maximal effect; on the % scale 0 is the no-effect control and ±100 the full control effect; nearly all actives have a fitted effect of over 55% in size
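Chicken DT40 Tdp1-/- cells stably complemented with human TDP1 were seeded at 400 cells/well in medium containing 20 nM camptothecin, exposed to pin-transferred compounds, and grown at 37 °C for at least 48 hr. Viability was read as ATP luminescence.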
D3 antag: qHTS of D3 Dopamine Receptor Antagonist: qHTS. hit rate 2.5% among 360,000. D3R cells, DiscoveRx beta-arrestin luminescence, antagonist mode; stronger effect = lower value. D(3) dopamine receptor (Homo sapiens), P35462. max response, negative = inhibition, %; in the data active means max response below about -50%; inconclusive means no clear call, values can overlap the other calls; further: on the % scale 0 is the no-effect control and ±100 the full control effect
Target sequence (P35462 whole entry, looked up): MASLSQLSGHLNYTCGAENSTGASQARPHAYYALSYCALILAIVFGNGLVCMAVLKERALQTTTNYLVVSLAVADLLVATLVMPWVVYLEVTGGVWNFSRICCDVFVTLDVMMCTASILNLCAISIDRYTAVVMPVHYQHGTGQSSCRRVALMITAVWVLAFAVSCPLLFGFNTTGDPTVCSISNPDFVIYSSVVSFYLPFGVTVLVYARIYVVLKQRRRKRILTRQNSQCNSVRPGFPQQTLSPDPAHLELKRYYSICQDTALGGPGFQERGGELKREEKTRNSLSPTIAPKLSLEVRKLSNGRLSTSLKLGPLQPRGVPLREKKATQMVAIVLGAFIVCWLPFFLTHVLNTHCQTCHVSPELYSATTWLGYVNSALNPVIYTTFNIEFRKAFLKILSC
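Cells expressing the human receptor were seeded at 1500 cells/well, incubated overnight at 37 degrees C in 5% CO2, then exposed to library compounds with dopamine controls for 90 minutes at 37 degrees C before luminescent detection.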
ClpP mod: qHTS Assay for Activators of ClpP; ATP-dependent Clp protease proteolytic subunit (Bacillus subtilis (strain 168)), P80244; Potency, µM (doses to about 57.5 µM), for the others: at the highest dose activity change, negative = active; hit rate 1.9% among 340,000; purified B. subtilis ClpP, FRET peptide cleavage, 20 min; active means well fitted falling curve with a large enough effect; inconclusive means small, poorly fitted or top-dose-only effect; inactive means no such curve, though single readings can be large or run the other way; further: potency means the concentration at half of the fitted maximal effect; the source files actives as falling curves though it sought activators and does not explain the sign; nearly all actives have a fitted effect of over 65% in size
Target sequence (P80244 whole entry, looked up): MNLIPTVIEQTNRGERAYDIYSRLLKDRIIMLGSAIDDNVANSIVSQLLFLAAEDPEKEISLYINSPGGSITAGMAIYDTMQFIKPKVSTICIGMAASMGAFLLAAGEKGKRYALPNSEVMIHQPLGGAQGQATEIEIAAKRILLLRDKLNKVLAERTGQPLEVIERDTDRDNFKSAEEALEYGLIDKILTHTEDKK
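Purified B. subtilis ClpP, 10 microg/mL final in Tris/HCl pH8 with KCl, BSA, glycerol and Tween-20, cleaved an Abz/nitrotyrosine-quenched decapeptide. Fluorescence (ex 320, em 430) was read at 0 and 20 min at room temperature. Delta was normalized to 5.8 microM ADEP and DMSO/no-enzyme controls.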
IL-1B inflam inh: qHTS for Inhibitors of Inflammasome Signaling: IL-1-beta AlphaLISA Primary Screen; hit rate 4.7% among 360,000; THP-1 LPS/ATP IL-1B secretion, AlphaLISA, 16 h; stronger effect = lower value; activity change, % at 57.5 µM; AID 743279, 2014; in the data active means activity change below about -50%; inconclusive means mostly about -30% to -49%; further: on the % scale 0 is the no-effect control and ±100 the full control effect
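Secreted IL-1B measured by AlphaLISA bead assay after 16 h compound exposure of THP-1 cells; compounds (final up to 57.5 uM) added 1 h before LPS (250 ng/mL) and ATP (1.25 mM) stimulation; lower signal means less secretion.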
D3 ag: qHTS of D3 Dopamine Receptor Agonist: qHTS; D(3) dopamine receptor (Homo sapiens), P35462; D3R DiscoveRx beta-arrestin cells, luminescence, 90 min; max activation, %; hit rate 0.58% among 410,000; in the data active means max activation above about 30%; further: 0% is about no effect
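Cells at 1500/well, incubated overnight, then treated with pinned compounds (dopamine as control) for 90 min at 37 degrees C. DiscoveRx reagent added for 30 - 60 minutes at room temperature; luminescence read.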
DT40 TDP1 no CPT: qHTS for Inhibitors of human tyrosyl-DNA phosphodiesterase 1 (TDP1): qHTS in cells in absence of CPT. DT40 Tdp1-/- hTDP1 cells, no CPT, ATP luminescence, 48 h. Potency, µM (highest dose often 46.2 µM), without a hit: top-dose activity change, negative = growth inhibition, actives largely listed as inhibitors. hit rate 15% among 420,000; further: potency means the concentration at half of the fitted maximal effect; on the % scale 0 is the no-effect control and ±100 the full control effect; nearly all actives have a fitted effect of over 55% in size
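Growth of hTDP1-complemented DT40 Tdp1-knockout cells is measured by ATP luminescence after at least 48 hr compound exposure at 37 °C, with DMSO substituting for the 20 nM CPT used in the parallel screen.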
Numbers without * were called inactive; i = inactive; ? = inconclusive; . = no result given; ! = not active in a repeat. Unless noted, the call rests on the fitted dose curve; in most records, active means well fitted inhibition curve with a large enough effect; inconclusive means small, poorly fitted or top-dose-only effect; inactive means flat fitted curve, though single readings scatter.

SMILES | DT40 TDP1 CPT | D3 antag | ClpP mod | IL-1B inflam inh | D3 ag | DT40 TDP1 no CPT
Cc1ccc(-c2nc(NC(=O)CSc3nnnn3-c3ccccc3)ns2)cc1 | -13% | 30 | 78% | -5 | 7 | -24%
CN(C)c1ccc(-c2cc(-n3ccnc3)ncn2)cc1 | -5% | . | . | . | . | ?
CC(C)C12CN3CC(C(C)C)(CN(C1)C3c1ccccc1)C2O (centres undefined) | 3% | -84* | -4% | -19 | -22 | -7%
CC1=CC(=O)N(c2cccc3c(N4C(=O)C=C(C)C4=O)cccc23)C1=O | 1.8µM* | -16 | -16% | -81* | -11 | 2.9µM*
CCOc1ccccc1NC(=O)C(c1ccccc1)N1CCN(CC(=O)N2CCOCC2)CC1 (centres undefined) | 23µM* | 5 | 0% | 14 | 1 | -16%
CCN(CCCNC(=O)C1CCC(=O)N1Cc1ccc(C)cc1)c1cccc(C)c1 (centres undefined) | 13µM* | 0 | -1% | -4 | 6 | 23µM*
CCc1ccccc1Nc1nn2c(=O)c3ccc(C(=O)NC(C)C)cc3nc2s1 | -17% | . | -2% | . | 6 | -28%
COc1cccc(N/C(SCc2ccccc2C)=C(/C#N)C(=O)NCc2cccs2)c1 | ? | -9 | -13% | -4 | -5 | ?
Cc1ccc(S(=O)(=O)NCCC(=O)Nc2ccc(C)cc2C(=O)c2ccccc2)cc1 | ? | 25 | -1% | -9 | -2 | 21µM*
COc1ccc2ccc3c(c2c1)N=CC1(O3)N(C)c2ccccc2C1(C)C (centres undefined) | ? | ? | -13% | -2 | -17 | 23µM*
CCOC(=O)c1c(C)[nH]c(C)c1S(=O)(=O)NC1CCN(C(=O)OCC)CC1 | 4% | 0 | 0% | -11 | 4 | 12%
COc1cc(OC)cc(-c2ncc3ccccn23)c1 | ? | -58* | 25µM* | -9 | -9 | ?
CN(C)c1ncnc2c1ncn2[C@H]1CN(CCN2CCOCC2)C[C@@H](CO)O1 | 3% | 11 | 1% | -9 | -6 | -7%
Cc1ccc(C)c2c1sc(=NC(=O)CN1C(=O)CCC1=O)n2C | ? | -19 | -3% | 2 | -1 | 21µM*
Cc1noc(C)c1C(=O)N1CCCC(C(=O)c2cccc(C(F)(F)F)c2)C1 (centres undefined) | 1% | 1 | . | 39 | 7 | -23%
CC(C)C[C@H]1CN=C(Nc2ccccc2)N1CCC1CCCC1 | ? | -18 | 2% | -24 | -8 | 23µM*
FC(F)(F)c1cc(CO[C@@H]2CCCN[C@@H]2c2ccccc2)cc(C(F)(F)F)c1 | ? | 33 | 1% | ? | -23 | 13µM*
CN(C(=O)c1cccc(NC(=O)Cc2ccc(NC(=O)C3CCN(C(=O)c4ccccc4)CC3)cc2)c1)C1CCCCC1 | 23µM* | 41 | -2% | 57 | 3 | ?
O=C(CSc1nnc(-c2cccc(Br)c2)o1)NCC1CCCO1 (centres undefined) | -12% | ? | 1% | -19 | 3 | -18%
COC(=O)c1cc(C)c(C)cc1NC1OC(CO)C(O)C1O (centres undefined) | 8% | 24 | 3.5µM* | -4 | 3 | -4%
COC(=O)c1ccccc1NC(=O)c1cc(CN2CCOCC2)on1 | 5% | . | 1% | . | -2 | -11%
Cc1ccc(C)c(NCC(O)c2ccccc2)c1 (centres undefined) | -2% | 6 | . | -19 | 2 | 0%
Cc1ccc(S(=O)(=O)N2[C@@H](c3ccccc3F)C(C(=O)O)=CC[C@H]2c2ccc(Cl)c(Cl)c2)cc1 | -23% | -7 | 0% | 32 | -21 | ?
COC(=O)CCSCC(=O)Nc1ccc(S(=O)(=O)N2CCOCC2)cc1OC | -5% | 6 | -1% | 36 | -5 | 28%
Cc1ccc(-c2nc(NC(=O)CSc3ccc4ccccc4n3)ns2)cc1 | 15µM*! | 19 | -7% | 10 | -2 | ?
SMILES | DT40 TDP1 CPT | D3 antag | ClpP mod | IL-1B inflam inh | D3 ag | DT40 TDP1 no CPT
CCOC(=O)N1CCN(c2ncnc3c2[nH]c2ccc(F)cc23)CC1 | 6.5µM* | -12 | ? | -3 | 10 | 2.1µM*
CCOC(=O)c1cn(Cc2c(C)c(C)c(C)c(C)c2C)nn1 | 16µM* | -19 | -12% | 22 | -2 | 23µM*
O=C1c2ccccc2C(=O)N1CCCc1nc2ccccc2c(=O)n1Cc1ccco1 | 21µM* | 7 | 1% | -2 | 30 | 16µM*
CCOc1c(Cl)cc(CNc2ccc3[nH]c(=O)[nH]c3c2)cc1OC | 23µM* | . | 18% | . | -1 | ?
CC(=O)Oc1[nH]c(=O)c2cccc3c2c1CCC3 | ? | 2 | 5% | -11 | -3 | 29µM*
c1ccc(Cn2c(-c3ccccc3)nc3nc4ccccc4nc32)cc1 | 21µM* | 7 | 32µM* | -2 | 14 | 23µM*
Cc1ccccc1NC(=O)c1ccc(F)c(S(=O)(=O)NC2CCCC2)c1 | 6% | . | 3% | . | 9 | -10%
COCCn1c(=NC(=O)c2ccc3c(c2)OCCO3)sc2cc(C(=O)OC)ccc21 | 1% | . | -7% | . | 15 | -23%
CCN1CCN(C(=O)c2ccc3c(c2)N(Cc2ccc(F)cc2)C(=O)c2ccccc2S3(=O)=O)CC1 | ? | . | -6% | . | -23 | ?
COc1cc(NC(=O)Cn2nnnc2-c2ccccc2F)cc(OC)c1OC | -13% | . | 1% | . | 5 | -21%
O=C(C1CCN(Cc2ccc(F)cc2)CC1)N1CCN(C/C=C/c2ccccc2)CC1 | ? | -77* | . | -25 | -15 | ?
COc1ccc(C[C@@H]2CN3C(=NC[C@@H]3C)N2CCNC(=O)c2ccc(C)c(Br)c2)cc1 | 23µM* | -52* | 0% | ? | -58 | 13µM*
COc1cccc(NC(=O)c2c(C)nn(-c3ccccc3)c2Cl)c1 | ? | 17 | 1% | ? | 4 | ?
COCCNC(=O)c1ccc2c3n(nc2c1)-c1ccccc1CO3 | ? | -9 | 3% | -27 | 3 | ?
CN(c1ccccc1)S(=O)(=O)c1ccc(Cl)c(C(=O)NC2=NCCS2)c1 | ? | 3 | -2% | -15 | -1 | ?
CC(=O)Nc1ccc(S(=O)(=O)N[C@@H](C)C(=O)NC2CCCc3ccccc32)cc1 (some centres undefined) | -3% | -5 | -2% | 0 | -16 | 14%
OCCNCCO | -2% | 10 | -1% | 4 | 1 | -16%
